The structures appear in SMILES notation. Active and inactive are the calls of the source. Unless noted, no rule for the calls is given here.

Assay [1] has as its system XIP peptide (Xip251-270) binding. Briefly: XIP fragment 251-270 binding compounds – biochemical, small-molecule microarray, fluorescence 635/667 nm, 0.1 µg/mL protein, primary screen (AID 1182). The settings on record: fluorescent protein binding, 635 nm, higher = more signal, called active from +8 up or from −8 down.
Assay [2] deals with XIP peptide (Xip251-270). Briefly: compounds binding XIP fragment 251-270 – biochemical, small-molecule microarray, fluorescence 635/667 nm, 0.5 µg/mL protein, primary screen (AID 1183). The settings on record: fluorescence 635 nm, higher = more signal.
A short description of assay [3]: blood-stage malaria parasite viability loss – strain 3D7, DAPI fluorescence, 100 nL, primary screen (AID 1184).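 Also: parasites grown inside human red blood cells in medium with human serum.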 To be noted: P. falciparum 3D7 growth, 3 d, higher = more signal.
For assay [4], the target named is Homeobox protein Hox-A13 (Mus musculus) (UniProt Q62424). The assay can be described thus: disruptors of Hoxa13 oligonucleotide interaction – biochemical, fluorescence polarization, labeled oligonucleotide, primary screen (AID 1185). To be noted: Hoxa13:DNA binding, 15 min, higher = more signal, called active from +8 up or from −8 down. A general note: In fluorescence polarisation assays a small probe gives low polarisation when free and higher when bound to something large.

The nature of assay [5]: blockers of DNA damage checkpoint Chk1 activation – imaging, HeLa, hydroxyurea, phospho-Chk1 antibody, percent positive cells, primary screen (AID 1186). The settings on record: hydroxyurea-induced phospho-Chk1 immunofluorescence imaging, higher = more signal.
Assay [6] in a line: blockers of DNA damage checkpoint Chk1 activation – imaging, HeLa, hydroxyurea, phospho-Chk1 nuclear intensity, primary screen (AID 1187). The settings on record: hydroxyurea-induced phospho-Chk1 immunofluorescence imaging, higher = more signal.

Homeobox protein Hox-A13 (Mus musculus), sequence (Q62424 whole entry, looked up): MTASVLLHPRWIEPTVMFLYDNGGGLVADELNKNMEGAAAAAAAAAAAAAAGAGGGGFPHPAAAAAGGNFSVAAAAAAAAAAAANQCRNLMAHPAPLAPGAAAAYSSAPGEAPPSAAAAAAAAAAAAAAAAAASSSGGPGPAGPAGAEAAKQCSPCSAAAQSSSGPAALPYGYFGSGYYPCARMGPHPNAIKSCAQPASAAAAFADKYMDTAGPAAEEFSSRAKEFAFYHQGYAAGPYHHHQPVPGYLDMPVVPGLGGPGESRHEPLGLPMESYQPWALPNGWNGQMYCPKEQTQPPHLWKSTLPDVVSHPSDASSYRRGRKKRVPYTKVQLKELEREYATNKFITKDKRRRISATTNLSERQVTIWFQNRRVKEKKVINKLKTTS

For `O=C1NC(=O)C2C1C=CC(C(O)c1cccc(O)c1)N2Nc1ccc(Cl)cc1Cl` (stereo unspecified), the composite z-score is -0.186 (inactive) in assay [1] and 0.199 in assay [2]. Further, the z-score in assay [3] was -0.0722; in assay [4], -5.1 (inactive); in assay [5] it was 0.684 (inactive); in assay [6], 0.194 (inactive).

Take `COc1ccc([Si](C)(C)[C@@H]2[C@@H](CC(=O)N(CCO)Cc3ccccc3)O[C@]3(C(=O)N(Cc4ccc(N5CCC5=O)cc4)c4ccccc43)[C@H]2C)cc1`: the composite z-score is 3.33 (inactive) in assay [1] and 0.443 in assay [2]. Also, the z-score in assay [3] is -0.767; in assay [4], -1.08 (inactive); in assay [5], 0.366 (inactive); in assay [6], 0.971 (inactive).

Take `COC(=O)C1(CC(C)C)C=C2C(=C(C(C)C)C(=O)C2C)CN1` (stereo unspecified): the composite z-score in assay [1] is -0.418 (inactive); in assay [2] it was 0.172. For the same compound, the z-score is 1.24 in assay [3], -6.06 (inactive) in assay [4], 0.677 (inactive) in assay [5] and 0.675 (inactive) in assay [6].

`CCOC(=O)C[C@H]1[C@H](OC(=O)Cc2ccc3c(c2)OCO3)[C@@H](NC(=O)c2ccccc2)c2cc(OCCCO)ccc2N1C(=O)Cc1ccc(OC)cc1`: the composite z-score is 0.659 (inactive) in assay [1] and 0.288 in assay [2]. The z-score in assay [3] was -1.35; in assay [4] it was -3 (inactive); in assay [5], -1.29 (inactive); in assay [6], -1.25 (inactive).

Regarding `C=CCC(OC(C)=O)[C@@H]1[C@@H](N(Cc2cc3ccccc3o2)C(=O)c2cccc3ccccc23)c2cc(OCCCO)ccc2N1C(=O)c1ccc2ccccc2c1` (stereo partly specified), the composite z-score was 0.0745 (inactive) in assay [1] and -0.611 in assay [2]. The z-score is -2.65 in assay [3], -1.34 (inactive) in assay [4], -0.328 (inactive) in assay [5] and -0.0311 (inactive) in assay [6].

With `CC(C)C[C@H]1NC(=O)[C@@]23C(=O)N[C@@H](Cc4ccccc4)C2[C@H](C)[C@@]2(C)O[C@H]2C3/C=C/C/C=C\CNC(=O)[C@@H]2CCCN2C1=O` (stereo partly specified), the figures for the composite z-score in assay [1] and in assay [2] were 1.73 (inactive) and 0.0626, respectively. The z-score was 1.18 in assay [3], -5.47 (inactive) in assay [4], 0.216 (inactive) in assay [5] and 0.162 (inactive) in assay [6].

Consider `CN(C)CCCCNC(=O)[C@H]1C[C@H]2C(=O)N[C@@H](Cc3ccccc3)C(=O)N2[C@H]1c1cccc(OCCO)c1`, for which the composite z-score in assay [1] was -0.0743 (inactive); in assay [2], -0.0022. Further, the z-score in assay [3] is -0.0613; in assay [4] it was -3.06 (inactive); in assay [5], -0.826 (inactive); in assay [6], -0.851 (inactive).

Turning to `CCOC(=O)C[C@H]1[C@H](OC(=O)c2ccc(-c3ccccc3)cc2)[C@@H](NC(=O)c2ccc3ccccc3c2)c2cc(OCCCO)ccc2N1C(=O)c1ccccc1`, the composite z-score in assay [1] was 0.377 (inactive); in assay [2] it was -0.0506. The z-score in assay [3] is -0.633; in assay [4] it was -1.35 (inactive); in assay [5], 0.0034 (inactive); in assay [6], 0.241 (inactive).

For the compound `COC(=O)[C@@]1(Cc2ccc(OC)cc2)[C@H]2c3cc(C(=O)N4CCCC4)n(CCc4ccc(OC)c(Br)c4)c3C[C@H]2CN1C(=O)c1ccccc1`, the values for the composite z-score in assay [1] and in assay [2] were -0.0245 (inactive) and -0.879, respectively. For the same compound, the z-score in assay [3] was -1.17; in assay [4], -4.39 (inactive); in assay [5], -0.299 (inactive); in assay [6], -0.0792 (inactive).

With `COC(=O)[C@@]1(Cc2ccc(F)cc2)[C@H]2c3cc(C(=O)N(C)C)n(CCO)c3C[C@H]2CN1C(=O)c1ccccc1`, the composite z-score was 1.79 (inactive) in assay [1] and 0.39 in assay [2]. For the same compound, the z-score in assay [3] was 0.196; in assay [4], -4.71 (inactive); in assay [5] it was -0.0514 (inactive); in assay [6], 0.138 (inactive).

For the compound `N[C@@H](Cc1ccccc1)Cn1cc(C2(O)CCCCC2)nn1`, the composite z-score was -0.0563 (inactive) in assay [1] and 0.0069 in assay [2]. Besides, the z-score in assay [3] was 0.493; in assay [4], -3.59 (inactive); in assay [5], 0.43 (inactive); in assay [6], 0.426 (inactive).

As to `Cc1ccc(F)cc1S(=O)(=O)N[C@@H]1CCN(Cc2ccc3[nH]ccc3c2)C1`, the figures for the composite z-score in assay [1] and in assay [2] were -0.0141 (inactive) and 0.261, respectively. The z-score in assay [3] is -1.3; in assay [4], -4.14 (inactive); in assay [5], 0.29 (inactive); in assay [6] it was -0.075 (inactive).

For `CCCCC(O)C1C=CC2C(=O)NC(=O)C2N1Nc1ccc(Cl)cc1Cl` (stereo unspecified), the composite z-score in assay [1] is -0.0109 (inactive); in assay [2], -0.405. In addition, the z-score in assay [3] is -0.565; in assay [4] it was -4.78 (inactive); in assay [5] it was -0.515 (inactive); in assay [6] it was -0.438 (inactive).

With `CC(C)C[C@@H]1NC(=O)[C@@]23C(=O)N[C@@H](Cc4ccccc4)C2[C@H](C)[C@@]2(C)O[C@H]2C3/C=C/C/C=C\CNC(=O)[C@@H](CC(C)C)NC1=O` (stereo partly specified), the figures for the composite z-score in assay [1] and in assay [2] were 0.549 (inactive) and 0.414, respectively. Moreover, the z-score was -0.0432 in assay [3], -6.77 (inactive) in assay [4], -0.0685 (inactive) in assay [5] and 0.0529 (inactive) in assay [6].

On to `COC(=O)[C@]1(CO)N=C(c2ccc(OCCCO)cc2)O[C@@H]1c1ccccc1CN=[N+]=[N-]`, for which the composite z-score in assay [1] is 0.495 (inactive); in assay [2], -0.116. Besides, the z-score in assay [3] was -0.217; in assay [4], -5 (inactive); in assay [5], -0.33 (inactive); in assay [6], -0.658 (inactive).

Regarding `COc1cc2c(cc1O)C(c1ccc(CN3CCCC3)cc1)N(Cc1cccc(OC(F)(F)F)c1)CC2` (stereo unspecified), the composite z-score was -0.153 (inactive) in assay [1] and 0.156 in assay [2]. Besides, the z-score in assay [3] was -2.1; in assay [4] it was -2.99 (inactive); in assay [5], 0.0325 (inactive); in assay [6], 0.348 (inactive).

These data come from PubChem BioAssay.
